From PubChem BioAssay
Active and inactive are the calls of the source. Unless noted, the rule behind the calls is not given here.

Columns and labels:
[1] = test system: Wnt5a (protein binding on small-molecule microarray); test: Wnt5a binders on small-molecule microarray, primary screen, biophysical, 635/667 nm fluorescence (AID 1142); settings: 635 nm fluorescence, higher = more signal;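 note: fluorescence read at 667 nm with signal to noise per printed feature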
[2] = cell viability in Huh7 cells, primary screen, cytotoxicity control for HCV replication inhibitor project, CellTiter-Glo luminescence, basal, 48 h (AID 1143); settings: Huh7 HCV replicon, higher = more signal, called active from +8 up or from −8 down;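 note: Huh7 hepatoma cells carrying a hepatitis C replication reporter with no stimulus; test concentration not given here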
[3] = P. aeruginosa biofilm formation inhibitors, primary screen, PAO1 strain, BacTiter-Glo luminescence, LB-PBS (AID 1144); settings: 12 h, higher = more signal
[4] = CREB reporter modulators without forskolin, primary screen, cell-based, PC12, CRE-LacZ reporter, unstimulated (AID 1145); settings: no forskolin, luminescence, 4.5 h, higher = more signal, called active from +8 up or from −8 down
[5] = CREB reporter modulators under forskolin, primary screen, cell-based, PC12, CRE-LacZ reporter, forskolin-stimulated (AID 1146); settings: luminescence, 4.5 h, higher = more signal, called active from +8 up or from −8 down;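 note: PC12 cells with 6xCRE LacZ reporter stimulated by forskolin 10 µM; beta-galactosidase reporter signal reflecting CREB driven transcription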
[6] = target: Streptavidin (Streptomyces avidinii) (UniProt P22629); test: streptavidin binders on small-molecule microarray, primary screen, artefact control for SMM compound annotation, biophysical, 635/667 nm fluorescence (AID 1147); settings: streptavidin binding, higher = more signal;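 note: signal reflects streptavidin binding to arrayed compounds as a control protein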
Sequence of Streptavidin (Streptomyces avidinii) (P22629 whole entry, looked up): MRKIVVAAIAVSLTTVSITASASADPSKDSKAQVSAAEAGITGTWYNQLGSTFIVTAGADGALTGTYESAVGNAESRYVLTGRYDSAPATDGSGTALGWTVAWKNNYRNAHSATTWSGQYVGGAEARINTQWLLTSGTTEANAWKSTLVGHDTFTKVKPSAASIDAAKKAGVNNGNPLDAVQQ

[7] = small-molecule binders of probe aInhba, primary screen, biochemical, small-molecule microarray, 635/667 nm fluorescence (AID 1148); settings: higher = more signal;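 note: score merges 667nm spot fluorescence with signal-to-noise for antibody binding to printed compounds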
Torsin-1A (Homo sapiens) [8] = target: Torsin-1A (Homo sapiens) (UniProt O14656); test: torsin A binders from cell lysate, primary screen, small-molecule microarray, wild-type, 635/667 nm (AID 1149); settings: COS7 hTOR1A-WT lysate, 635 nm fluorescence, higher = more signal
Sequence of Torsin-1A (Homo sapiens) (O14656 whole entry, looked up): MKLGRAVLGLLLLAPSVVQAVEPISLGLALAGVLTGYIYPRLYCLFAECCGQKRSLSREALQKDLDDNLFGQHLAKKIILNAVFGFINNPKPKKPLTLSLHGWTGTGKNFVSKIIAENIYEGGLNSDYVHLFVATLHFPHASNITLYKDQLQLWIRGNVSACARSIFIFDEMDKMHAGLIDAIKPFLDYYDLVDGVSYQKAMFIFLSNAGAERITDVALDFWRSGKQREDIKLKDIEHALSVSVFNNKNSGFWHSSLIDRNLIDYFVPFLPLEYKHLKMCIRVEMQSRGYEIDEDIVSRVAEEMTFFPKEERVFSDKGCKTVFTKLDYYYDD

Torsin-1A (Homo sapiens) [9] = target: Torsin-1A (Homo sapiens) (UniProt O14656); test: small-molecule binders of mutant TOR1A in lysate, primary screen, cell lysate, small-molecule microarray, COS7 lysate, 635/667 nm fluorescence (AID 1150); settings: COS7 hTOR1A mutant lysate, 635 nm fluorescence, higher = more signal;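 note: score pools 667 nm emission and signal to noise measuring lysate protein binding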
[10] = test system: Sonic hedgehog protein (Shh); test: small-molecule binders of Shh protein, primary screen, biochemical, small-molecule microarray, 635/667 nm fluorescence (AID 1151); settings: small-molecule microarray binding, 635 nm fluorescence; higher = more signal;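 note: Shh protein binding to compounds spotted on small-molecule microarray slides; score combines spot fluorescence intensity with signal-to-noise across triplicate slides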
[11] = E. coli DRC41 culture turbidity changes, primary screen, E. coli filamentation inducer project, strain DRC41, OD650, 48 h (AID 1152);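 note: E. coli MC1000 strain DRC41 lacking acrAB efflux pump and sulA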; settings: E. coli DRC41 (acrAB sulA), higher = more signal, called active from +8 up or from −8 down
[12] = small-molecule binders of probe aLefty1, primary screen, biochemical, small-molecule microarray, 635/667 nm fluorescence (AID 1153); settings: higher = more signal;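 note: score merges spot fluorescence with signal-to-noise ratio from the scanned slide images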
[13] = PSAC antagonists in infected red cells, primary screen, cell-based, P. falciparum Indochina, OD700, 1 h (AID 1154); settings: P. falciparum Indochina infected RBC osmotic lysis, higher = more signal, called active from +8 up or from −8 down
[14] = PSAC antagonists in infected red cells, primary screen, cell-based, P. falciparum Indochina, OD700, 2 h (AID 1155);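 note: lysis reports solute entry through the parasite surface anion channel PSAC; channel blockers reduce lysis of infected cells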; settings: P. falciparum Indochina infected erythrocytes, osmotic lysis OD700; higher = more signal, called active from +8 up or from −8 down
[15] = osmotic lysis modulators in infected erythrocytes, primary screen, PSAC antagonist project, cell-based, P. falciparum Indochina, OD700, 3 h (AID 1156); settings: higher = more signal, called active from +8 up or from −8 down
[16] = PSAC antagonists in infected red cells, primary screen, cell-based, P. falciparum Indochina, OD700, 18 h (AID 1157); settings: P. falciparum Indochina infected erythrocytes, osmotic lysis OD700, 18 h; higher = more signal, called active from +8 up or from −8 down
[17] = modulators of S6 phosphorylation in cells, primary screen, cell-based, A549, cytoblot, luminescence, serum-stimulated (AID 1158); settings: A549 phospho-S6 cytoblot, 5 h, higher = more signal;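 note: serum-stimulated A549 lung adenocarcinoma cells; signal is phosphorylated S6 detected by cytoblot immunostaining with HRP secondary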
[18] = target: NADPH oxidase 2 (Homo sapiens) (UniProt P04839); test: NOX2-dependent H2O2 signal modulators, primary screen, NOX inhibitor project, cell-based, HEK293-NOX2, PMA-stimulated, Amplex Red fluorescence (AID 1159); settings: 45 min, higher = more signal, called active from +8 up or from −8 down; note: test concentration not given here
Sequence of NADPH oxidase 2 (Homo sapiens) (P04839 whole entry, looked up): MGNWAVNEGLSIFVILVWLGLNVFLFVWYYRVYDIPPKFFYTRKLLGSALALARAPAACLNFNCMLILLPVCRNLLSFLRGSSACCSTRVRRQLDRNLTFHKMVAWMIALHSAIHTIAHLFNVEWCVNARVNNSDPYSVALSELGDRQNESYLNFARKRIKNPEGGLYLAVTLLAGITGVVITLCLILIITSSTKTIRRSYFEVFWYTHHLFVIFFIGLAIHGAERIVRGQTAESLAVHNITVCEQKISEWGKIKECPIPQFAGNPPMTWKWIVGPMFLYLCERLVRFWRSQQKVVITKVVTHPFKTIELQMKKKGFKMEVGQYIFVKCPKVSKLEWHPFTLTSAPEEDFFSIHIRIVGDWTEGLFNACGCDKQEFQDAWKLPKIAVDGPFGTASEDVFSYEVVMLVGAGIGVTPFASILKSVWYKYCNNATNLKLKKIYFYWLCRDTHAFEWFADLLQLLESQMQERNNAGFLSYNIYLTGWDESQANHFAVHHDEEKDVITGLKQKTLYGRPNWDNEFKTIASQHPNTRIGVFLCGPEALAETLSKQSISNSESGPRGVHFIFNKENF

[19] = target: NADPH oxidase 4 (Homo sapiens) (UniProt Q9NPH5); test: NOX4-dependent H2O2 signal modulators, primary screen, NOX inhibitor project, cell-based, HEK293-NOX4, tetracycline-induced, Amplex Red fluorescence (AID 1160); settings: 45 min, higher = more signal, called active from +8 up or from −8 down
Sequence of NADPH oxidase 4 (Homo sapiens) (Q9NPH5 whole entry, looked up): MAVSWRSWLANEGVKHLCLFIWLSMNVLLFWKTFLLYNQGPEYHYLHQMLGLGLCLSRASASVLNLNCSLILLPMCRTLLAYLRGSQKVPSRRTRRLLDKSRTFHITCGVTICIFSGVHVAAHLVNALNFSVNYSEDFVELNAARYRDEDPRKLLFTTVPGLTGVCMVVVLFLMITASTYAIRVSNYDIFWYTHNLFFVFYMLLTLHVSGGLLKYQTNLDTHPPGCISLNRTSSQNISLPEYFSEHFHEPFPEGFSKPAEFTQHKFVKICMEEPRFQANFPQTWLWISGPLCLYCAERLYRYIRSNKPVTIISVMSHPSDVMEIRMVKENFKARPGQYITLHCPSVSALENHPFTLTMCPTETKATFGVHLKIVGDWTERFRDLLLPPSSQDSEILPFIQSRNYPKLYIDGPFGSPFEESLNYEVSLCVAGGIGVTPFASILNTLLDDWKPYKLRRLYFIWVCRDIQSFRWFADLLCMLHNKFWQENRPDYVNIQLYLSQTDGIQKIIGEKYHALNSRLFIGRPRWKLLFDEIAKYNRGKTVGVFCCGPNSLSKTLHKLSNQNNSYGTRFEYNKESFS

[20] = target: NADPH oxidase 5 (Homo sapiens) (UniProt Q96PH1); test: NOX5-dependent H2O2 signal modulators, primary screen, NOX inhibitor project, cell-based, HEK293-NOX5, Amplex Red fluorescence (AID 1161); settings: HEK293-NOX5, ionomycin, 45 min, higher = more signal
Sequence of NADPH oxidase 5 (Homo sapiens) (Q96PH1 whole entry, looked up): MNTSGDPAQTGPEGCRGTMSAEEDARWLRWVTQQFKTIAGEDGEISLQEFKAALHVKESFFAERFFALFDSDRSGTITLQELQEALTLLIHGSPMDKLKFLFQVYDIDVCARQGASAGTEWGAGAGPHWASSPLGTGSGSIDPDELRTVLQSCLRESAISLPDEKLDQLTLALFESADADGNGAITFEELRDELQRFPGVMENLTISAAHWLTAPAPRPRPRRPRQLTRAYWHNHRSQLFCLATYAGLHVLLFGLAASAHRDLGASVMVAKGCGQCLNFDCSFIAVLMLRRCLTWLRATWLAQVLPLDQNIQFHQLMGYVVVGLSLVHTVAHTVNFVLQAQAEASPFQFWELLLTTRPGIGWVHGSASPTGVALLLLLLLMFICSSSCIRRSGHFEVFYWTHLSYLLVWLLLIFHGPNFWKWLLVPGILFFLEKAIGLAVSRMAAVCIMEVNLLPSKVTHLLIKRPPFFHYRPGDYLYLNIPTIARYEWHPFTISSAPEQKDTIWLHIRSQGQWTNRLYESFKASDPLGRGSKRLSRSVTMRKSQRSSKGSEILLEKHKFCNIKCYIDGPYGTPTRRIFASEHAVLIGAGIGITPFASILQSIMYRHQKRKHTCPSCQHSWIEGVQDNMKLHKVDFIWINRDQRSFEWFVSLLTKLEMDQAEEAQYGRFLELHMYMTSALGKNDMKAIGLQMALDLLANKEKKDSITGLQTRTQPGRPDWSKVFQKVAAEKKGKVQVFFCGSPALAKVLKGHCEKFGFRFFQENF

Row | Compound | composite z-score [1] | z-score [2] | z-score [3] | z-score [4] | z-score [5] | composite z-score [6] | composite z-score [7] | composite z-score (Torsin-1A (Homo sapiens) [8]) | composite z-score (Torsin-1A (Homo sapiens) [9]) | composite z-score [10] | z-score [11] | composite z-score [12] | z-score [13] | z-score [14] | z-score [15] | z-score [16] | z-score [17] | z-score [18] | z-score [19] | z-score [20]
1 | O=C1[C@H]2C=C(Br)[C@H](C[C@@H]2OCCOCCO)[C@@]12CO2 | 0.268 | 0.808 (inactive) | 0.199 (inactive) | -1.23 (inactive) | 1.6 (inactive) | 0.138 | -0.118 | -0.428 | -0.385 | 0.0806 | -0.927 (inactive) | -0.276 | 0.658 (inactive) | 0.276 (inactive) | -0.0195 (inactive) | 0.0588 (inactive) | -0.391 | 1.36 (inactive) | 0.561 (inactive) | 0.0214
2 | CCOC1=C2C(c3ccc(C)cc3)N(S(=O)(=O)c3ccc(C)cc3)CC2n2c(=O)n(-c3ccccc3)c(=O)n2C1 (stereo not given) | 0.323 | -0.576 (inactive) | 1.11 (inactive) | 0.0331 (inactive) | 0.0749 (inactive) | 1.09 | 0.0135 | 0.301 | 0.254 | 0.254 | -0.346 (inactive) | 0.175 | 1.08 (inactive) | 1.32 (inactive) | 0.458 (inactive) | 0.807 (inactive) | -0.0263 | 1.22 (inactive) | 0.965 (inactive) | 0.536
3 | Cc1c(NC(=O)/C(C#N)=C/C=C/c2ccccc2)c(=O)n(-c2ccccc2)n1C | 0.17 | -0.328 (inactive) | 0.374 (inactive) | -0.967 (inactive) | -0.733 (inactive) | 0.783 | 0.0018 | 0.172 | 0.426 | 0.522 | 0.813 (inactive) | -0.213 | 1.96 (inactive) | 0.379 (inactive) | 0.0643 (inactive) | 0.205 (inactive) | -0.25 | -0.328 (inactive) | 0.0418 (inactive) | 0.649
4 | COCCOC(=O)N1C(=O)[C@@]2(c3cc(C#Cc4ccc(OC)cc4)ccc31)[C@H](c1ccc(OCCO)cc1)N1[C@H](c3ccccc3)[C@H](c3ccccc3)OC(=O)[C@H]1[C@@H]2C(=O)N1CCc2cc(OC)c(OC)cc2C1 | 0.377 | -2.85 (inactive) | -1.61 (inactive) | -1.15 (inactive) | -1.33 (inactive) | 0.482 | -0.0736 | 0.37 | 0.454 | 1.85 | 2.55 (inactive) | 0.212 | 4.14 (inactive) | 1.8 (inactive) | -0.867 (inactive) | 0.608 (inactive) | 1.02 | 0.576 (inactive) | 0.459 (inactive) | 1.27
5 | COCCCNC(=O)[C@@]1(C)c2ccccc2C(=O)N(Cc2ccccc2)[C@H]1c1ccc(CO)cc1 | -0.811 | -4.52 (inactive) | -0.453 (inactive) | -0.295 (inactive) | -0.463 (inactive) | -0.944 | -0.0963 | -2.72 | 2.16 | 0.182 | -0.0509 (inactive) | 0.114 | 2.68 (inactive) | 0.179 (inactive) | 2.67 (inactive) | -0.487 (inactive) | 2.82 | -1.63 (inactive) | -2.44 (inactive) | -2.66
6 | CC(C)(C)OC(=O)CC[C@]1(C(=O)NCC(O)CO)N=C(c2ccc(OCCCO)cc2)O[C@H]1c1ccccc1CN=[N+]=[N-] (stereo not given in full) | 0.921 | 0.168 (inactive) | -1.35 (inactive) | 0.0594 (inactive) | -0.209 (inactive) | 1.63 | 0.496 | 0.399 | 2.06 | -0.535 | -0.207 (inactive) | 0.975 | 17.2 (active) | 2.39 (inactive) | 0.471 (inactive) | 0.297 (inactive) | -0.832 | 1.38 (inactive) | 1.57 (inactive) | 2.2
7 | O=C(NCc1ccccc1)[C@@H]1c2ccccc2C(=O)N(C2CCCCC2)[C@H]1c1ccc(CO)cc1 | 0.191 | -1.08 (inactive) | 0.583 (inactive) | 0.234 (inactive) | 0.174 (inactive) | -0.395 | -0.352 | 0.113 | 1.11 | 1.4 | -0.246 (inactive) | -0.458 | 2.67 (inactive) | 0.0744 (inactive) | 0.473 (inactive) | 0.475 (inactive) | -0.127 | -0.245 (inactive) | 0.684 (inactive) | 0.725
8 | COCCOC(=O)N1C(=O)[C@@]2(c3cc(C#CC4=CCCCC4)ccc31)[C@H](c1ccc(OCCO)cc1)N1[C@H](c3ccccc3)[C@H](c3ccccc3)OC(=O)[C@H]1[C@@H]2C(=O)Nc1nc2ccccc2s1 | 0.329 | -3.52 (inactive) | -2.45 (inactive) | -1.16 (inactive) | -0.482 (inactive) | 1.27 | -0.0178 | -0.0779 | 0.394 | 0.911 | 2.88 (inactive) | 0.114 | 2.35 (inactive) | 0.922 (inactive) | -0.419 (inactive) | 1.83 (inactive) | 1.24 | 0.821 (inactive) | 0.824 (inactive) | 1.35
